# Test results published in the supplement of paper PMC8728848.
# Many of the other results were omitted from the sample, so the strongest signals are more common in it than they were.
# B1: AAL (Aleuria aurantia), P18891 (protein)
# chain: PTEFLYTSKIAAISWAATGGRQQRVYFQDLNGKIREAQRGGDNPWTGGSSQNVIGEAKLFSPLAAVTWKSAQGIQIRVYCVNKDNILSEFVYDGSKWITGQLGSVGVKVGSNSKLAALQWGGSESAPPNIRVYYQKSNGSGSSIHEYVWSGKWTAGASFGSTVPGTGIGATAIGPGRLRIYYQATDNKIREHCWDSNSWYVGGFSASASAGVSIAAISWGSTPNIRVYWQKGREELYEAAYGGSWNTPGQIKDASRPTPSLPDTFIAANSSGNIDISVFFQASGVSLQQWQWISGKGWSIGAVVPTGTPAGW
# Key:
# Assay in all cases: glycan array binding signal (z-score within array); higher = stronger binding
# Conditions in all cases: glycan notation: IUPAC condensed, linker removed
# [1] = molecular target: Fuc(a1-2)Gal(b1-3)GlcNAc(b1-2)Man(a1-3)[Fuc(a1-2)Gal(b1-3)GlcNAc(b1-2)Man(a1-6)]Man(b1-4)GlcNAc(b1-4)[Fuc(a1-6)]GlcNAc
# Outline: (§1)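 The Consortium for Functional Glycomics database supplied 3228 glycan arrays, of which those lacking an available protein sequence were dropped. The binding signal, a within-array Z-score, was averaged across arrays of the same protein sequence and across linkers. Negative scores can be read as non-binding.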
# Fuc(a1-2)Gal(b1-4)Glc6S = molecular target: Fuc(a1-2)Gal(b1-4)Glc6S
# Outline: as §1
# [2] = molecular target: Fuc(a1-2)Gal(b1-4)GlcNAc(b1-3)Gal(b1-4)GlcNAc(b1-3)Gal(b1-4)GlcNAc
# Outline: as §1
# [3] = molecular target: Fuc(a1-2)Gal(b1-4)GlcNAc6S
# Outline: as §1
# [4] = molecular target: Fuc(a1-2)Gal(b1-4)[Fuc(a1-3)]GlcNAc
# Outline: as §1
# [5] = molecular target: Fuc(a1-2)Gal(b1-4)[Fuc(a1-3)]GlcNAc(b1-3)Gal(b1-4)[Fuc(a1-3)]GlcNAc(b1-3)Gal(b1-4)[Fuc(a1-3)]GlcNAc
# Outline: as §1
# [6] = molecular target: Fuc(a1-2)Gal6S(b1-4)GlcNAc
# Outline: as §1
# [7] = molecular target: Fuc(a1-2)[Gal(a1-3)]Gal(b1-3)GlcNAc(b1-2)Man(a1-3)[Fuc(a1-2)[Gal(a1-3)]Gal(b1-3)GlcNAc(b1-2)Man(a1-6)]Man(b1-4)GlcNAc(b1-4)GlcNAc
# Outline: as §1
# Fuc(a1-3)GlcNAc = molecular target: Fuc(a1-3)GlcNAc
# Outline: as §1
# [8] = molecular target: Fuc(a1-3)[Gal3S(b1-4)]GlcNAc
# Outline: as §1
# Fuc(a1-4)GlcNAc = molecular target: Fuc(a1-4)GlcNAc
# Outline: as §1
# [9] = molecular target: Gal(a1-3)Gal(b1-4)[Fuc(a1-3)]GalNAc
# Outline: as §1
# Gal(a1-4)GlcNAc = molecular target: Gal(a1-4)GlcNAc
# Outline: as §1
# [10] = molecular target: Gal(b1-3)GlcNAc(b1-3)Gal(b1-4)[Fuc(a1-3)]GlcNAc(b1-6)[Gal(b1-3)GlcNAc(b1-3)]Gal(b1-4)Glc
# Outline: as §1
# [11] = molecular target: Gal(b1-3)GlcNAc(b1-3)GalNAc
# Outline: as §1
# [12] = molecular target: Gal(b1-3)[GlcNAc(b1-6)]GlcNAc
# Outline: as §1
# [13] = molecular target: Gal(b1-4)GlcNAc(b1-2)[Gal(b1-4)GlcNAc(b1-4)]Man(a1-3)[GlcNAc(b1-4)][Gal(b1-4)GlcNAc(b1-2)Man(a1-6)]Man(b1-4)GlcNAc(b1-4)GlcNAc
# Outline: as §1
# [14] = molecular target: Gal(b1-4)GlcNAc(b1-3)Gal(b1-4)[Fuc(a1-3)GlcNAc(b1-6)]Gal(b1-4)Glc
# Outline: as §1
# Glc(b1-4)Glc = molecular target: Glc(b1-4)Glc
# Outline: as §1
# [15] = molecular target: GlcNAc(a1-3)Gal(b1-4)GlcNAc
# Outline: as §1
# GlcNAc(b1-3)Gal = molecular target: GlcNAc(b1-3)Gal
# Outline: as §1
# [16] = molecular target: GlcNAc(b1-3)Gal(b1-3)GalNAc
# Outline: as §1
# [17] = molecular target: GlcNAc(b1-3)[GlcNAc(b1-6)]Gal(b1-4)GlcNAc
# Outline: as §1
# [18] = molecular target: GlcNAc(b1-3)[GlcNAc(b1-6)]GlcNAc(b1-4)GlcNAc
# Outline: as §1
# [19] = molecular target: GlcNAc(b1-4)Gal(b1-4)GlcNAc
# Outline: as §1
# [20] = molecular target: GlcNAc6S(b1-3)Gal(b1-4)GlcNAc
# Outline: as §1
# [21] = molecular target: Neu5Ac(a2-3)Gal(b1-3)GlcNAc6S
# Outline: as §1
# [22] = molecular target: Neu5Ac(a2-3)Gal(b1-3)[Fuc(a1-4)]GlcNAc
# Outline: as §1
# [23] = molecular target: Neu5Ac(a2-3)Gal(b1-4)GlcNAc(b1-6)[Gal(b1-3)]GalNAc
# Outline: as §1
# [24] = molecular target: Neu5Ac(a2-3)Gal6S(b1-4)GlcNAc
# Outline: as §1
# Neu5Ac(a2-3)GalNAc = molecular target: Neu5Ac(a2-3)GalNAc
# Outline: as §1
# [25] = molecular target: Neu5Ac(a2-3)[Neu5Ac(a2-6)]GalNAc
# Outline: as §1
# [26] = molecular target: Neu5Ac(a2-6)Gal(b1-4)GlcNAc(b1-2)Man(a1-6)[GlcNAc(b1-2)Man(a1-3)]Man(b1-4)GlcNAc(b1-4)GlcNAc
# Outline: as §1
# [27] = molecular target: Neu5Ac(a2-8)Neu5Ac(a2-3)[GalNAc(b1-4)]Gal(b1-4)Glc
# Outline: as §1
# [28] = molecular target: Neu5Ac(a2-8)Neu5Ac(a2-8)Neu5Ac
# Outline: as §1
binder,measurement,setting,value
B1,glycan array binding signal (z-score),[1],-0.012
same,glycan array binding signal (z-score),Fuc(a1-2)Gal(b1-4)Glc6S,3.52
same,glycan array binding signal (z-score),[2],3.03
same,glycan array binding signal (z-score),[3],2.6
same,glycan array binding signal (z-score),[4],2.51
same,glycan array binding signal (z-score),[5],2.68
same,glycan array binding signal (z-score),[6],2.6
same,glycan array binding signal (z-score),[7],-0.407
same,glycan array binding signal (z-score),Fuc(a1-3)GlcNAc,2.85
same,glycan array binding signal (z-score),[8],1.76
same,glycan array binding signal (z-score),Fuc(a1-4)GlcNAc,1.99
same,glycan array binding signal (z-score),[9],2.52
same,glycan array binding signal (z-score),Gal(a1-4)GlcNAc,-0.498
same,glycan array binding signal (z-score),[10],0.584
same,glycan array binding signal (z-score),[11],-0.414
same,glycan array binding signal (z-score),[12],-0.62
same,glycan array binding signal (z-score),[13],-0.348
same,glycan array binding signal (z-score),[14],0.521
same,glycan array binding signal (z-score),Glc(b1-4)Glc,-0.525
same,glycan array binding signal (z-score),[15],-0.512
same,glycan array binding signal (z-score),GlcNAc(b1-3)Gal,-0.501
same,glycan array binding signal (z-score),[16],-0.515
same,glycan array binding signal (z-score),[17],-0.514
same,glycan array binding signal (z-score),[18],-0.567
same,glycan array binding signal (z-score),[19],-0.525
same,glycan array binding signal (z-score),[20],-0.391
same,glycan array binding signal (z-score),[21],-0.493
same,glycan array binding signal (z-score),[22],1.33
same,glycan array binding signal (z-score),[23],-0.444
same,glycan array binding signal (z-score),[24],1.5
same,glycan array binding signal (z-score),Neu5Ac(a2-3)GalNAc,-0.531
same,glycan array binding signal (z-score),[25],-0.551
same,glycan array binding signal (z-score),[26],-0.423
same,glycan array binding signal (z-score),[27],-0.499
same,glycan array binding signal (z-score),[28],-0.526
